Assay results reported in PubChem BioAssay AID1745853 (National Center for Advancing Translational Sciences (NCATS), 2022).
Several values for one entry are separate records, joined by “and”; a condition that tells them apart may be missing. Equal values may be shown once. About 970 (3.9%) of roughly 25,000 compounds were called active. Another 8% or so got no clear call; they are omitted. How the calls were made is not given here. The full list was thinned out, with actives kept by preference.

Experiments:
Assay in all cases: Primary Screen for Target Class Profiling of Small Molecule Inhibitors of Methyltransferases
[1] = target: Catechol O-methyltransferase (Homo sapiens) (UniProt P21964); settings: purified enzyme, MTase-Glo SAH luminescence; activity change, negative = inhibition: at 40 µM, stronger effect = lower value; outcome: 40 uM
Source text: (§1) PI: Matthew D. Hall Ph.D. and Quinlin M. Hanson Ph.D.
(§2) National Center for Advancing Translational Sciences (NCATS)
(§3) National Institute of Health (NIH), Rockville, MD
(§4) Target class profiling (TCP) is a chemical biology approach amenable to investigating understudied biological targets. TCP is achieved by developing a generalizable assay platform and applying it to screen a curated set of compound libraries against representative members of a target class. Small molecule methyltransferases (SMMTase) are a subclass of methyltransferase that act on metabolites to modulate signaling pathways, metabolize xenobiotics, or balance the available methyl pool. We screened four curated libraries totaling 27,574 unique compounds against the SMMTases nicotinamide N-methyltransferase (NNMT), phenylethanolamine N-methyltransferase (PNMT), histamine N-methyltransferase (HNMT), glycine N-methyltransferase (GNMT), catechol O-methyltransferase (COMT), and guanidinoacetate N-methyltransferase (GAMT). The data generated by this TCP can be leveraged for informed tool molecule development. For example, in the associated publication we identified a chemotype of HNMT-selective inhibitors. Additionally, we identified a putative SMMTase-selective inhibitor with potential as a tool molecule for studying broader methyltransferase biology.
(§5) High-through put screening assays were developed at the National Center for Advancing Translational Science (NCATS) for the enzymes NNMT, PNMT, HNMT, GNMT, COMT, and GAMT. Enzymatic activity was measured as a function of SAM cofactor conversion using the MTase Glo kit (Promega) for all enzymes. All assays were performed in 1536-well format with substrates and SAM concentrations at KM values. Enzyme concentration and assay timing were optimized for 10-20% SAM conversion. Initial screening of 27,574 compounds was done as single-point assays using the highest compound concentration (40 uM). […] These compounds were replated in 11-point dose response and assayed against NNMT, PNMT, HNMT, GNMT, COMT, GAMT, and a counter-assay. The IC50 and efficacy (maximal response) values were determined for each dose-response curve. These values are also accounted for in the area under the curve (AUC) values.
(§6) PROTOCOL TABLE (as described by Inglese J, Shamu CE and Guy RK. 2007)
(§7) SEQUENCE No. (e.g., 1, 2, 3, etc.); […] (e.g., Cells, Incubation, Reagent, etc.); VALUE; DESCRIPTION.
(§8) 1; Reagent; 2 uL; SMMTase Enzyme (2x) in reaction buffer, columns 1- 48.
(§9) 2; Reagent; 1 uL; SAM (4x) in reaction buffer, columns 1-48.
(§10) 3; Controls; 23 nL; DMSO in column 4; sinefungin in DMSO (0 uM - 40 uM) in 7-point 1:2 dilution series (n = 2) in column 2.
(§11) 4; Compounds; 23 nL; Columns 5-48.
(§12) 5; Reagent; 1 uL; Substrate (4x) in reaction buffer, columns 2-48.
(§13) 6; Time; 20-30 min; Incubation.
(§14) 7; Reagent; 1 uL; MTase-Glo reagent (5X), columns 1-48.
(§15) 8; Time; 30 min; Incubation.
(§16) 9; Reagent; 5 uL; MTase-Glo Detection reagent, columns 1-48.
(§17) 10; Time; 30 min; Incubation, luminescence evolution.
(§18) 11; Detection; Luminescence; ViewLux uHTS Microplate Imager (PerkinElmer).
(§19) NOTES (numbers refer to Sequence numbers above)
(§20) 1, 2, 5. White Medium Binding Greiner 1536-well plates (Cat #789175-F, Greiner Bio-One, Monroe, NC); Reaction buffer: 50 mM Tris, pH 8.0, 3 mM MgCl2, 1 mM EDTA, 50 mM NaCl, 1 mM DTT, and 0.1 mg/mL BSA. Evaporation was prevented by covering assay plates with metal lids containing holes to allow gas diffusion.
(§21) 1. Six SMMTase were profiled: HNMT, GNMT, PNMT, COMT, NNMT, GAMT
(§22) 5. The corresponding substrate was used for each enzyme: HNMT - 5.3 uM Histamine; GNMT - >500 uM Glycine; PNMT - 16.2 uM Norephinephrine; COMT - 13.7 uM Norephinephrine; NNMT - 3.8 uM Nicotinamide; GAMT - 2.5 uM Guanidinoacetate.6, 8, 10. Room temperature
(§23) 6. Final reaction conditions: 10 nM COMT, 5 uM SAM, 15 uM norepinephrine, 50 mM Tris, pH 8.0, 3 mM MgCl2, 1 mM EDTA, 50 mM NaCl, 1 mM DTT, and 0.1 mg/mL BSA; refer to tables 2 and S1 for specific timing.
8. […]

[2] = target: Glycine N-methyltransferase (Homo sapiens) (UniProt Q14749); settings: purified enzyme, MTase-Glo SAH luminescence; measured here: GNMT inhibition; at 40 µM; stronger effect = lower value
Source text: as §1, §2, §3, §4, §5, §6, §7, §8, §9, §10, §11, §12, §13, §14, §15, §16, §17, §18, §19, §20, §21, §22, §23
8. […]

[3] = target: Guanidinoacetate N-methyltransferase (Homo sapiens) (UniProt Q14353); settings: purified enzyme, MTase-Glo SAH luminescence; measured here: GAMT inhibition; at 40 µM; stronger effect = lower value
Source text: as §1, §2, §3, §4, §5, §6, §7, §8, §9, §10, §11, §12, §13, §14, §15, §16, §17, §18, §19, §20, §21, §22, §23
8. […]

[4] = target: Histamine N-methyltransferase (Homo sapiens) (UniProt P50135); settings: purified enzyme, MTase-Glo SAH luminescence; measured here: HNMT inhibition; at 40 µM; stronger effect = lower value
Source text: as §1, §2, §3, §4, §5, §6, §7, §8, §9, §10, §11, §12, §13, §14, §15, §16, §17, §18, §19, §20, §21, §22, §23
8. […]

[5] = target: Nicotinamide N-methyltransferase (Homo sapiens) (UniProt P40261); settings: purified enzyme, MTase-Glo SAH luminescence; measured here: NNMT inhibition; at 40 µM; stronger effect = lower value
Source text: as §1, §2, §3, §4, §5, §6, §7, §8, §9, §10, §11, §12, §13, §14, §15, §16, §17, §18, §19, §20, §21, §22, §23
8. […]

[6] = target: Phenylethanolamine N-methyltransferase (Homo sapiens) (UniProt P11086); settings: purified enzyme, MTase-Glo SAH luminescence; measured here: PNMT inhibition; at 40 µM; stronger effect = lower value
Source text: as §1, §2, §3, §4, §5, §6, §7, §8, §9, §10, §11, §12, §13, §14, §15, §16, §17, §18, §19, §20, §21, §22, §23
8. […]
On the % scale 0 is the no-effect control and ±100 the full control effect.

Sequence of Catechol O-methyltransferase (Homo sapiens) (P21964 whole entry, looked up): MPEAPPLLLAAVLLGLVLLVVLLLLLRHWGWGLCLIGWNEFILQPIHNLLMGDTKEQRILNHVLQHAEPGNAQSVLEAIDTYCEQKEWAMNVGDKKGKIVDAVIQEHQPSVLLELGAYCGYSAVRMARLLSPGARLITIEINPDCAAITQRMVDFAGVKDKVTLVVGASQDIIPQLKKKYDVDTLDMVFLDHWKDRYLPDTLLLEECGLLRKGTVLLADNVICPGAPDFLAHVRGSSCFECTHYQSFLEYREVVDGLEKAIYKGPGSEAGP
Sequence of Glycine N-methyltransferase (Homo sapiens) (Q14749 whole entry, looked up): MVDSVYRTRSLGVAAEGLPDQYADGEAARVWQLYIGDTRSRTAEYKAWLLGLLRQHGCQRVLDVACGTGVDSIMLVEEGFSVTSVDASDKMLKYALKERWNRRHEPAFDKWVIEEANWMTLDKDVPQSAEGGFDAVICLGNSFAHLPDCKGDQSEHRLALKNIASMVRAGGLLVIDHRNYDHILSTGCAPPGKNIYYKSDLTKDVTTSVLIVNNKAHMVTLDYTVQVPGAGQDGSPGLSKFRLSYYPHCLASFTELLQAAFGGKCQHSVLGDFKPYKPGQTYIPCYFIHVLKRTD
Sequence of Nicotinamide N-methyltransferase (Homo sapiens) (P40261 whole entry, looked up): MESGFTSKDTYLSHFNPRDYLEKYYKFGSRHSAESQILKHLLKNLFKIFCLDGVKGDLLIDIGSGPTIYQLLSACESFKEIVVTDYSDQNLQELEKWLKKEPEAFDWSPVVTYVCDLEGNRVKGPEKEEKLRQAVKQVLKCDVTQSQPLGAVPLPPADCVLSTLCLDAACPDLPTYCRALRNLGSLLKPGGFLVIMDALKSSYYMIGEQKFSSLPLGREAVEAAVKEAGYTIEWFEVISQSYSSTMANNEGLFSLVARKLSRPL
Sequence of Phenylethanolamine N-methyltransferase (Homo sapiens) (P11086 whole entry, looked up): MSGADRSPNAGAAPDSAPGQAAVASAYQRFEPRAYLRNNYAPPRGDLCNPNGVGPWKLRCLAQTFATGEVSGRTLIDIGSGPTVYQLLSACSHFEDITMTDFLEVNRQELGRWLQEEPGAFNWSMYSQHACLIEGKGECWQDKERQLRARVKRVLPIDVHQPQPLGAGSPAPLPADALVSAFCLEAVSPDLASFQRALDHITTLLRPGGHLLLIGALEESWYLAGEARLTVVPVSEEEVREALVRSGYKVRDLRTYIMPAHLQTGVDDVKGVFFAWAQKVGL
Sequence of Histamine N-methyltransferase (Homo sapiens) (P50135 whole entry, looked up): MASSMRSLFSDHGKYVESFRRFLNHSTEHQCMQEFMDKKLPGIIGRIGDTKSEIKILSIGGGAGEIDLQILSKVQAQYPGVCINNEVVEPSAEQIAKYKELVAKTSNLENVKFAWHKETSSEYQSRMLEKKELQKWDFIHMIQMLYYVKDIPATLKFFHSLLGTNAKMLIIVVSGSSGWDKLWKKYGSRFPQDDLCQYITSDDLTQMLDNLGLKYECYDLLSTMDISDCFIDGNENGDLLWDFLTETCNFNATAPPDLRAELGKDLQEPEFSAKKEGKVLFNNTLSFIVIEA

Row | Compound | activity change, negative = inhibition [1] | activity change, negative = inhibition [2] | activity change, negative = inhibition [3] [%] | activity change, negative = inhibition [4] | activity change, negative = inhibition [5] | activity change, negative = inhibition [6]
1 | COc1ccc(NC(=O)c2ccc(-c3ccc(C(N)=O)cc3C)cc2)cc1N1CCN(C)CC1 | 0.282% (inactive) | -7.07% | 2.94 | -26% | -29.8% | -2.08%
2 | COc1ccccc1N1CCN(C(=O)C[C@@H]2C[C@@H](C(C)C)[C@H](CO)C=C2C)CC1 | -4.58% (inactive) | -5.78% | -7.59 | -2.03% | -11.8% | 3.34%
3 | Cc1cn(CCN2CCN(c3ccccc3-c3cc(C#N)cc(C(=O)NCCCN4CCCC4)c3)CC2)c2ccccc12 | -11% (active) and 25.9% (active) | 0.523% and -14.2% | 12 | -86.5% and -77.8% | -17.4% and 7.48% | -1.62% and 35.5%
4 | Clc1cc(NCc2ccccn2)n2nccc2n1 | -4.71% (inactive) | -11.1% | -2.25 | -0.734% | -13.1% | 6.59%
5 | CNC(=O)[C@@H]1CN(C(=O)c2ccc(OC)cc2C)C[C@H]1COC | -1.84% (inactive) | -2.55% | -4.79 | -1.32% | -3.85% | -0.512%
6 | CCCS(=O)(=O)N1CCCC(OCc2noc(C3CCOCC3)n2)C1 (centres undefined) | -3.2% (inactive) | -4.75% | -6.9 | -3.01% | -9.35% | -7.82%
7 | CNC(=O)c1ccccc1Nc1nc(Nc2ccc(N3CCOCC3)cc2OC)ncc1Cl | 1.38% (inactive) | -17.4% | 6.33 | -0.939% | -26.5% | -6.85%
8 | CC1(C(=O)NC2CCCCC2)Cn2c(nc3ccccc32)C(=O)N1CCCc1ccccc1 (centres undefined) | -0.028% (inactive) | -0.457% | 2.95 | -0.222% | 2.79% | -1.29%
9 | COc1cccc(C(=O)N(CC(C)C)CC2CN(C(=O)Nc3ccccc3)CCO2)c1 (centres undefined) | -3.51% (inactive) | -5.73% | -3.93 | -3.02% | -7.14% | 0.149%
10 | CCCn1c(=O)c2ccc(C(=O)NC(C)CC)cc2n2c(=O)n(CC(=O)Nc3cc(C)cc(C)c3)nc12 (centres undefined) | 4.21% (inactive) | 2.22% | 5.41 | 6.27% | 0.889% | 3.91%
11 | CCOc1ccc(N2C(=O)c3cc(-c4ccc(OC)cc4)nn3CC2(C)C(=O)NCc2ccccc2OC)cc1 (centres undefined) | 4.86% (inactive) | 7.45% | 4.82 | 9.26% | 5.96% | 0.163%
12 | CCOC(=O)c1cc2n(n1)CC(C)(C(=O)NC1CCCC1)N(c1ccc(C)cc1)C2=O (centres undefined) | 2.4% (inactive) | -0.39% | 4.54 | 3.6% | -0.074% | 2.88%
13 | Cc1ccc(C)c(Cn2nc3n(C)c(=O)c4ccc(C(=O)NC5CCCCC5)cc4n3c2=O)c1 | 4.71% (inactive) | -4.89% | 0.055 | 2.18% | 5.92% | 6.36%
14 | C=CCn1c(=O)c2ccc(C(=O)NC(C)C)cc2n2c(=O)n(CC(=O)NCc3ccccc3)nc12 | 0.329% (inactive) | 7.7% | 1.61 | 12.5% | 0.93% | 4.28%
